Assay results from the supplement of paper PMC10849652.
Targets with a hit are over-represented here; the source holds about 8,800 in all. About 0.5% of all pairs of compound and target were hits.

Experiments:
Experiment in all cases: log2 fold change, soluble protein after heating vs DMSO (PISA); higher = thermal stabilisation; K562 lysate, 10 uM; active = over 0.2 and 3.5 SD of the protein, either way, in both replicates (recomputed)
nilotinib = compound: Cc1cn(-c2cc(NC(=O)c3ccc(C)c(Nc4nccc(-c5cccnc5)n4)c3)cc(C(F)(F)F)c2)cn1 [nilotinib]
Method in brief: (§1)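 Soluble protein was defined as the supernatant remaining after 21,000xg for 90 min, following pooling of heated aliquots and adjustment to 0.5% NP-40 at 4°C. Before that, crude K562 extract at 1 mg/mL protein in PBS pH 7.4 with 1 mM MgCl2 was treated with 10 μM compound for 30 min and heated for 3 min across 48°C-58°C. Quantification used TMTpro 16plex LC-MS/MS with channel sums equalised, and values are log-two fold changes in thermal stability relative to solvent controls from duplicates.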

[1] = compound: Cc1nc(Nc2n[nH]c3c2CN(C(=O)N[C@H](CN(C)C)c2ccccc2)C3(C)C)c2sccc2n1
Method in brief: as §1

dasatinib = compound: Cc1nc(Nc2ncc(C(=O)Nc3c(C)cccc3Cl)s2)cc(N2CCN(CCO)CC2)n1 [dasatinib]
Method in brief: as §1

[2] = compound: Cc1ncc(-c2ccnc(Nc3ccc(S(C)(=O)=O)cc3)n2)n1C(C)C
Method in brief: as §1

[3] = compound: Cn1cc(-c2ccc3c(c2)CCN3C(=O)Cc2cccc(C(F)(F)F)c2)c2c(N)ncnc21
Method in brief: as §1

quisinostat = compound: Cn1cc(CNCC2CCN(c3ncc(C(=O)NO)cn3)CC2)c2ccccc21 [quisinostat]
Method in brief: as §1

tipifarnib = compound: Cn1cncc1[C@@](N)(c1ccc(Cl)cc1)c1ccc2c(c1)c(-c1cccc(Cl)c1)cc(=O)n2C [tipifarnib]
Method in brief: as §1

[4] = compound: NC(=O)Nc1cc(-c2cccc(F)c2)sc1C(=O)N[C@H]1CCCNC1
Method in brief: as §1

[5] = compound: NC(=O)c1cnc(N[C@@H]2CCCC[C@@H]2N)nc1Nc1cccc(-n2nccn2)c1
Method in brief: as §1

[6] = compound: NC1(c2ccc(-c3nc4ccn5c(=O)[nH]nc5c4cc3-c3ccccc3)cc2)CCC1
Method in brief: as §1

Measured: log2 fold change

INTS14 (UniProt Q96SY0)
inactive: nilotinib 0.024 | [1] 0.023 | dasatinib -0.038 | [2] -0.023 | [3] -0.004 | quisinostat -0.018 | tipifarnib -0.004 | [4] -0.01 | [5] -0.026 | [6] -0.011

KHK isoform 2 (UniProt P50053)
inactive: nilotinib -0.004 | [1] 0.035 | dasatinib -0.075 | [2] -0.02 | [3] -0.035 | quisinostat -0.021 | tipifarnib -0.043 | [4] -0.019 | [5] -0.018 | [6] -0.023

HAUS2 (UniProt Q9NVX0)
Sequence of UniProt Q9NVX0 (Q9NVX0 whole entry, looked up): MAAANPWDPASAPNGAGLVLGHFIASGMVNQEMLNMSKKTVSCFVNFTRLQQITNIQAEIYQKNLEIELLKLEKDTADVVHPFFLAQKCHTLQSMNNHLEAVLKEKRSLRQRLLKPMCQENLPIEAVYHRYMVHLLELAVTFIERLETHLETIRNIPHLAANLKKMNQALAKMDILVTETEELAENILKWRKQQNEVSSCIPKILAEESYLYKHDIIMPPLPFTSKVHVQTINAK
inactive: nilotinib 0.036 | [1] -0.033 | dasatinib -0.028 | [2] 0.069 | [3] 0.05 | quisinostat -0.04 | tipifarnib -0.034 | [4] -0.014 | [5] -0.094 | [6] 0.037

GIT1 (UniProt Q9Y2X7)
Sequence of UniProt Q9Y2X7 (Q9Y2X7 whole entry, looked up): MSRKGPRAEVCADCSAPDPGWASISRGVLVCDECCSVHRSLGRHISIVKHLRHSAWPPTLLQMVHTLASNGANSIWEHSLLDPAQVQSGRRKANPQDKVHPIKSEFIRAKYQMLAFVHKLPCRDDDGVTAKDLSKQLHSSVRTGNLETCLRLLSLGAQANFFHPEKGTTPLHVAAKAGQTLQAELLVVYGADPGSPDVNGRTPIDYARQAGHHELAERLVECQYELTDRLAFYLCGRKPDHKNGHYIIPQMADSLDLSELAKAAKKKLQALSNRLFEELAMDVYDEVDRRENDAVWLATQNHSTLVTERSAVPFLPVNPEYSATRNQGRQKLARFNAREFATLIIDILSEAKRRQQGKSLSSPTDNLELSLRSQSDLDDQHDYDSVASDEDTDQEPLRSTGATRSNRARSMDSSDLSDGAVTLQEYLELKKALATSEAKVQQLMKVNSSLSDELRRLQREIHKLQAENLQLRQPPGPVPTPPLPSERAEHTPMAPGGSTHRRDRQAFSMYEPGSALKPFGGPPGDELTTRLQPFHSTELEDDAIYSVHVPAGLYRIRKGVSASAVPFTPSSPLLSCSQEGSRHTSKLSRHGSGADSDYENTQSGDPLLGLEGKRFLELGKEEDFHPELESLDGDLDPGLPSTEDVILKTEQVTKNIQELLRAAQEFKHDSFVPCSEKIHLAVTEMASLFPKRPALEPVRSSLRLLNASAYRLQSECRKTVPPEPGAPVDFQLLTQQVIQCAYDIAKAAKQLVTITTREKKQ
inactive: nilotinib 0.03 | [1] -0.062 | dasatinib -0.05 | [2] -0.042 | [3] 0.036 | quisinostat -0.045 | tipifarnib -0.086 | [4] 0.035 | [5] -0.007 | [6] -0.026

GSTP1 (UniProt P09211)
inactive: nilotinib 0.006 | [1] -0.001 | dasatinib -0.035 | [2] -0.003 | [3] -0.01 | quisinostat -0.016 | tipifarnib 0.029 | [4] -0.029 | [5] -0.004 | [6] 0.01

GPX4 (UniProt P36969)
Sequence of UniProt P36969 (P36969 whole entry, looked up): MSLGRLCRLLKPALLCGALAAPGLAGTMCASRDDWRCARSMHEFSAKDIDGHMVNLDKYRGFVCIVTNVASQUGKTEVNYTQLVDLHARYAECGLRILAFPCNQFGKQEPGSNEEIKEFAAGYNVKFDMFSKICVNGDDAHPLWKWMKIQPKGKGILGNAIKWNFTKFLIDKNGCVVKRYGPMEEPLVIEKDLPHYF
inactive: nilotinib -0.011 | [1] -0.001 | dasatinib 0.01 | [2] 0.039 | [3] -0.024 | quisinostat -0.012 | tipifarnib -0.009 | [4] 0.02 | [5] -0.011 | [6] 0.011

KDM6A (UniProt O15550)
inactive: nilotinib 0.009 | [1] 0.033 | dasatinib 0.041 | [2] -0.009 | [3] 0.015 | quisinostat -0.062 | tipifarnib -0.031 | [4] 0.002 | [5] -0.017 | [6] 0.009

IMMT (UniProt C9J406)
inactive: nilotinib -0.044 | [1] 0.09 | dasatinib 0.045 | [2] 0.012 | [3] 0.051 | quisinostat 0.022 | tipifarnib -0.03 | [4] 0 | [5] 0.023 | [6] -0.038

IGFBP4 (UniProt P22692)
Sequence of UniProt P22692 (P22692 whole entry, looked up): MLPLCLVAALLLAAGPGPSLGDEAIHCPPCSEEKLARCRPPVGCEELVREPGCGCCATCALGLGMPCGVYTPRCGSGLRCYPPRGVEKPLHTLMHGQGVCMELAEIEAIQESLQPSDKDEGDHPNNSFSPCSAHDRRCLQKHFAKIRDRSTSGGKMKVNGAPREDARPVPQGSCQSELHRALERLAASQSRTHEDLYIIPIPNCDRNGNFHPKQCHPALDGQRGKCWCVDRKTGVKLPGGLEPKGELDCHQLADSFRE
inactive: nilotinib 0.005 | [1] -0.01 | dasatinib 0.085 | [2] -0.053 | [3] -0.022 | quisinostat -0.049 | tipifarnib 0.119 | [4] -0.021 | [5] 0.293 | [6] -0.026

HAUS8 (UniProt Q9BT25)
Sequence of UniProt Q9BT25 (Q9BT25 whole entry, looked up): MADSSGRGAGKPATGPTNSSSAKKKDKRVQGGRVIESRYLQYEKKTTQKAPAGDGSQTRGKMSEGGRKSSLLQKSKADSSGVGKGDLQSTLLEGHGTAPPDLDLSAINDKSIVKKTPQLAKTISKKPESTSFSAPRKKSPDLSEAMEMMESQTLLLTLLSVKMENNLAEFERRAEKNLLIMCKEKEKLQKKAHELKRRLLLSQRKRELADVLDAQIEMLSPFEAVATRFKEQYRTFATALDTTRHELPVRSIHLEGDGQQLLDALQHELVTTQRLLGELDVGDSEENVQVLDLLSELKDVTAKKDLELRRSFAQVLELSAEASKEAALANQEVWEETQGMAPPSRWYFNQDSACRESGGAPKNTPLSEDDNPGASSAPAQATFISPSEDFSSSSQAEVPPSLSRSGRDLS
inactive: nilotinib 0.025 | [1] 0.026 | dasatinib -0.073 | [2] 0.005 | [3] 0.015 | quisinostat -0.085 | tipifarnib 0.004 | [4] 0.042 | [5] 0.02 | [6] 0.006

KBTBD4 isoform 2 (UniProt Q9NVX7)
inactive: nilotinib 0.063 | [1] -0.019 | dasatinib -0.017 | [2] -0.086 | [3] -0.022 | quisinostat -0.038 | tipifarnib 0.154 | [4] 0.086 | [5] -0.018 | [6] -0.039

HMGB1 (UniProt P09429)
inactive: nilotinib 0.056 | [1] -0.002 | dasatinib 0.03 | [2] 0.064 | [3] -0.03 | quisinostat 0.108 | tipifarnib 0.026 | [4] -0.021 | [5] 0 | [6] -0.011

HMGCL (UniProt P35914)
Sequence of UniProt P35914 (P35914 whole entry, looked up): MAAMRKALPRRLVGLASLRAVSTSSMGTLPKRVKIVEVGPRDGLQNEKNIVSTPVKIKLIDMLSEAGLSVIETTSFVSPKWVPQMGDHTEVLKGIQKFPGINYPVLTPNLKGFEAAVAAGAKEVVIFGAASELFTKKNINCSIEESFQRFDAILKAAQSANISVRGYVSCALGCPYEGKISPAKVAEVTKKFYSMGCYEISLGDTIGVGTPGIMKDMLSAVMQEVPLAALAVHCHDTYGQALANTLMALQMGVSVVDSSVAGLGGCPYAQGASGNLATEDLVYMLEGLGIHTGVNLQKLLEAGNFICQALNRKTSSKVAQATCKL
inactive: nilotinib 0.011 | [1] -0.041 | dasatinib 0.029 | [2] 0.023 | [3] 0.02 | quisinostat -0.017 | tipifarnib -0.013 | [4] 0.018 | [5] -0.033 | [6] 0.015

ILKAP (UniProt Q9H0C8)
inactive: nilotinib 0.023 | [1] -0.01 | dasatinib 0.025 | [2] -0.094 | [3] -0.009 | quisinostat 0.011 | tipifarnib -0.005 | [4] 0.005 | [5] 0.026 | [6] 0.044

HSPA8 (UniProt P11142)
Sequence of UniProt P11142 (P11142 whole entry, looked up): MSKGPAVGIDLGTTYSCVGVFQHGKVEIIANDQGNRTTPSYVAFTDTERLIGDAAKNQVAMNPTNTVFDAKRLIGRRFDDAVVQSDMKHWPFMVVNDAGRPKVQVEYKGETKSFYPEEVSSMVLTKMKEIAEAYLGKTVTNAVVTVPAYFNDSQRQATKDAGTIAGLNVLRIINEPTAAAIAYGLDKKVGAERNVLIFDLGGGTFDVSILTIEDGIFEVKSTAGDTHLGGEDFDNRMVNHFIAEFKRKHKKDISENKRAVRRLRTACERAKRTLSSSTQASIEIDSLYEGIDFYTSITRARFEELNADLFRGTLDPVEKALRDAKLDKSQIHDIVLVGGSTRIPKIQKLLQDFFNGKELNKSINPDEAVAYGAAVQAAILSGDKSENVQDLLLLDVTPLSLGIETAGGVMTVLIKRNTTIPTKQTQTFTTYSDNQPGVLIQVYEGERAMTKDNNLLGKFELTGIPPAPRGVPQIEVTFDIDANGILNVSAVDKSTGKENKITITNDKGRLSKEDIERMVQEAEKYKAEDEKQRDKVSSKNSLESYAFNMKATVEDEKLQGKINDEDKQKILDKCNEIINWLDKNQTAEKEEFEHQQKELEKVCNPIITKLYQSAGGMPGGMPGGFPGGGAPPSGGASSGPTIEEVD
inactive: nilotinib -0.01 | [1] 0.002 | dasatinib 0.013 | [2] 0.004 | [3] -0.007 | quisinostat 0.022 | tipifarnib 0 | [4] -0.024 | [5] -0.008 | [6] 0.003

HACE1 (UniProt Q8IYU2)
Sequence of UniProt Q8IYU2 (Q8IYU2 whole entry, looked up): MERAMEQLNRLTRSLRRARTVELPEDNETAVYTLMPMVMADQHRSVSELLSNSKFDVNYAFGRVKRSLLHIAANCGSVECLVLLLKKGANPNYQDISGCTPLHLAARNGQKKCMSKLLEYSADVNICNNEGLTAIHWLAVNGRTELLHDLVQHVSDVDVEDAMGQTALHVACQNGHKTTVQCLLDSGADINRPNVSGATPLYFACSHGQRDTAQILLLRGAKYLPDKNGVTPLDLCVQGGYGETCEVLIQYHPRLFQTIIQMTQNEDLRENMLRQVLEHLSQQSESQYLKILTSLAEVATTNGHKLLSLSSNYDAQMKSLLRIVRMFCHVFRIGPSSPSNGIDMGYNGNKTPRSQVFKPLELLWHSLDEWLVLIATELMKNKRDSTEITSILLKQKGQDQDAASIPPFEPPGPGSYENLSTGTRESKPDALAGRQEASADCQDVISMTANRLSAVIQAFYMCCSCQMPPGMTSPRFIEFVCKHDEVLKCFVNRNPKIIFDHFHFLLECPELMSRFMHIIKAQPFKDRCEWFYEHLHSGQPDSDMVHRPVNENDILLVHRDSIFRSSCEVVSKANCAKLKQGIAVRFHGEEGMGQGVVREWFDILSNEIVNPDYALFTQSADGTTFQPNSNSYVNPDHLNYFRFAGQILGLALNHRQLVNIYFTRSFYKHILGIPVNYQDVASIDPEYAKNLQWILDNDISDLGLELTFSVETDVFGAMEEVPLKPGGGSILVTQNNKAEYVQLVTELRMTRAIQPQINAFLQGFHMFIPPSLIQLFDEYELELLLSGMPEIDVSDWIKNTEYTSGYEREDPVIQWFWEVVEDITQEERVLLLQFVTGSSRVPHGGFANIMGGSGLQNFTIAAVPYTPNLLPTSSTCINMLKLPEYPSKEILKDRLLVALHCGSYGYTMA
inactive: nilotinib -0.027 | [1] 0.043 | dasatinib -0.154 | [2] 0.035 | [3] -0.084 | quisinostat 0.061 | tipifarnib -0.175 | [4] 0.181 | [5] 0.028 | [6] -0.02

HADHA (UniProt P40939)
Sequence of UniProt P40939 (P40939 whole entry, looked up): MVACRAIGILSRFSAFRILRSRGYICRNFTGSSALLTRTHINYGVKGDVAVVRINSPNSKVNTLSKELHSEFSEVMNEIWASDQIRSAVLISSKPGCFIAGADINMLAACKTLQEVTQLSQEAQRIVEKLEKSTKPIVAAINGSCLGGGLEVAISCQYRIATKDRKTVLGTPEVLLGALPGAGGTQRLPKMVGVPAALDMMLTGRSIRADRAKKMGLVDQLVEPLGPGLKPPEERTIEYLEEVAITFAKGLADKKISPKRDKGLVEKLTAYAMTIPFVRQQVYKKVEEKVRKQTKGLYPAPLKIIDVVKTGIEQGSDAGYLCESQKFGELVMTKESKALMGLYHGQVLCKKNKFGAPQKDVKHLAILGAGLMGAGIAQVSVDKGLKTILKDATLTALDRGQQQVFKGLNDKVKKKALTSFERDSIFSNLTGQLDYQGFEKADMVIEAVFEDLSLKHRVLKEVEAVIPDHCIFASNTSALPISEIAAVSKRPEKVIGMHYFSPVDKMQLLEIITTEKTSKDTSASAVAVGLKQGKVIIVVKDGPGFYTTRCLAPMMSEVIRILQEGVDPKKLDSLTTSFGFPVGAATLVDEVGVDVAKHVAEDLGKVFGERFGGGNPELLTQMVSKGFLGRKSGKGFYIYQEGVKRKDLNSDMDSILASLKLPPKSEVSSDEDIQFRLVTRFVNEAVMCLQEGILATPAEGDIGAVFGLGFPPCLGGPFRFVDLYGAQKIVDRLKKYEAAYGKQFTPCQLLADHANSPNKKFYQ
inactive: nilotinib 0.051 | [1] -0.024 | dasatinib -0.036 | [2] 0.002 | [3] 0.03 | quisinostat -0.082 | tipifarnib 0.025 | [4] -0.077 | [5] -0.071 | [6] 0.078

GMIP (UniProt Q9P107)
inactive: nilotinib -0.094 | [1] -0.041 | dasatinib -0.097 | [2] -0.058 | [3] 0.023 | quisinostat -0.012 | tipifarnib -0.017 | [4] 0.034 | [5] -0.025 | [6] -0.022

INPP4A (UniProt Q96PE3)
inactive: nilotinib 0.012 | [1] -0.021 | dasatinib 0.028 | [2] 0.005 | [3] 0.123 | quisinostat -0.03 | tipifarnib 0.03 | [4] 0.032 | [5] 0.015 | [6] 0.032

KCT2 (UniProt Q8NC54)
Sequence of UniProt Q8NC54 (Q8NC54 whole entry, looked up): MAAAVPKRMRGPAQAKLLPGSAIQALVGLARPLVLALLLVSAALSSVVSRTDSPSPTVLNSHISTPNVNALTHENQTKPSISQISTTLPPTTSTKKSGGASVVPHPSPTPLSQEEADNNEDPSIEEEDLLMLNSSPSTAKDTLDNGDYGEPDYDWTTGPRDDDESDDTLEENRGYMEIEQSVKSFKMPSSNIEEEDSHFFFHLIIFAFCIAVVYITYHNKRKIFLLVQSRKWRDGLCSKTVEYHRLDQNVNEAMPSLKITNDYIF
inactive: nilotinib -0.034 | [1] 0.008 | dasatinib 0.025 | [2] -0.025 | [3] 0.043 | quisinostat 0.031 | tipifarnib 0.001 | [4] 0.024 | [5] 0.051 | [6] 0.005

INTS5 (UniProt Q6P9B9)
inactive: nilotinib 0.11 | [1] -0.093 | dasatinib -0.012 | [2] 0.062 | [3] 0.055 | quisinostat -0.002 | tipifarnib 0.294 | [4] 0.043 | [5] -0.064 | [6] 0.081

INTS3 (UniProt Q68E01)
inactive: nilotinib -0.007 | [1] 0.007 | dasatinib -0.05 | [2] -0.045 | [3] 0.005 | quisinostat -0.038 | tipifarnib 0.09 | [4] 0.028 | [5] -0.002 | [6] -0.028

GTF2A1 (UniProt P52655)
inactive: nilotinib 0.024 | [1] -0.047 | dasatinib 0.022 | [2] 0.095 | [3] 0.046 | quisinostat -0.039 | tipifarnib 0.021 | [4] -0.04 | [5] 0.007 | [6] -0.012

HNRNPDL (UniProt O14979)
inactive: nilotinib -0.208 | [1] 0.036 | dasatinib 0.016 | [2] -0.018 | [3] -0.005 | quisinostat 0.074 | tipifarnib -0.002 | [4] -0.062 | [5] -0.008 | [6] 0.004

GMDS (UniProt O60547)
inactive: nilotinib -0.023 | [1] 0.05 | dasatinib -0.043 | [2] -0.03 | [3] -0.013 | quisinostat -0.041 | tipifarnib 0.029 | [4] 0.038 | [5] -0.005 | [6] -0.029

HLCS (UniProt P50747)
inactive: nilotinib -0.005 | [1] -0.005 | dasatinib 0.012 | [2] -0.003 | [3] 0.068 | quisinostat -0.022 | tipifarnib -0.006 | [4] -0.011 | [5] 0.024 | [6] 0.02

HDAC2 (UniProt Q92769)
inactive: nilotinib -0.022 | [1] 0.014 | dasatinib -0.024 | [2] -0.013 | [3] 0.044 | tipifarnib -0.011 | [4] 0.018 | [5] 0.001 | [6] -0.031
active: quisinostat 0.635

KBTBD2 (UniProt Q8IY47)
inactive: nilotinib 0.014 | [1] -0.005 | dasatinib 0.012 | [2] 0.006 | [3] 0.028 | quisinostat -0.178 | tipifarnib -0.018 | [4] 0.007 | [5] 0.009 | [6] -0.202
